This passage reports 1-h baseline activity results from the supplement of paper PMC9950053.

Structures can show the parent of a compound that is named as a salt.

The assay relates to Danio rerio larvae (5 dpf). Description: 1-h baseline activity (% time moving, periods 1-6) minus DMSO control (percentage points); higher = more locomotor activity than DMSO larvae. Conditions: 10 µM; exposure time: 3 h pre-incubation + 3 h imaging. How it is done:
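Wild-type 5 dpf zebrafish larvae (n=48 per drug, 96-well plates, 28.5 °C) were exposed to Tocris FDA-approved library compounds at 10 µM (0.1% DMSO) for 3 h before and 3 h during imaging. Images were taken every 6 s during visual (moving coloured lines) and acoustic stimuli, and larvae were tracked with the DeepLabCut-based Z-LaP Tracker. Each behavioural measure is the treated-group mean minus the DMSO vehicle control mean (n=844), in percentage points. This mapping covers compounds with 4-character plate codes.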
`N[C@@H]1C[C@H]1c1ccccc1` [Tranylcypromine hydrochloride]: the 1-h baseline activity is -14.7.
In the case of `CC(C)C[C@H]1C(=O)N2CCC[C@H]2[C@]2(O)O[C@](NC(=O)[C@@H]3C=C4c5cccc6[nH]c(Br)c(c56)C[C@H]4N(C)C3)(C(C)C)C(=O)N12` [Bromocriptine mesylate], the 1-h baseline activity was 16.1.
In the case of `CC(O)(CS(=O)(=O)c1ccc(F)cc1)C(=O)Nc1ccc(C#N)c(C(F)(F)F)c1` (stereo unspecified) [Bicalutamide] it was 3; in that of `Cc1cccc([C@H](C)c2c[nH]cn2)c1C` [Dexmedetomidine hydrochloride], -27.3.
The value for `O=c1[nH]c2ccccc2n1C1CCN(CCCC(c2ccc(F)cc2)c2ccc(F)cc2)CC1` [Pimozide] was -18.2.
In the case of `CCN(C)C(=O)Oc1cccc([C@H](C)N(C)C)c1` [Rivastigmine tartrate] it was 7.3.
With `COc1cc2c(cc1OC)C1CC(=O)C(CC(C)C)CN1CC2` (stereo unspecified) [Tetrabenazine], the 1-h baseline activity is -0.785.
In the case of `C=C1C[C@@H]2[C@H](CC[C@]3(C)C(=O)CC[C@@H]23)[C@@]2(C)C=CC(=O)C=C12` [Exemestane] it was -19.5.
The value for `CN1C[C@H](C(=O)N[C@]2(C)O[C@@]3(O)[C@@H]4CCCN4C(=O)[C@H](Cc4ccccc4)N3C2=O)C[C@@H]2c3cccc4[nH]cc(c34)C[C@H]21` [Dihydroergotamine mesylate] was 1.07; that for `CC[C@@H](C(N)=O)N1CCCC1=O` [Levetiracetam] was 5.78.
In the case of `C=CCN1C[C@H](C(=O)N(CCCN(C)C)C(=O)NCC)C[C@@H]2c3cccc4[nH]cc(c34)C[C@H]21` [Cabergoline] it was -9.92.
